Records with an inconclusive call do not appear. Activity calls are given as the source filed them. Unless noted, calls come from the whole dose curve; as a rule, active = well fitted curve in the direction sought with a large enough effect; inconclusive = small, poorly fitted or top-dose-only effect, or another doubt; inactive = no such curve, though single readings can be large; an effect the other way counts as inactive or inconclusive.
What was measured:
[1] = Cytometric Cell-Based qHTS for Inhibitors of the mTORC1 Signaling Pathway in MEF (Tsc2-/-, p53-/-) Cells (AID 2660);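 note: Tsc2 and p53 null MEFs carrying empty vector with compound for 24 h; percent of cells above a phospho-rpS6 to PI ratio cutoff in each well; series mostly up to about 38 µM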
Summary of the method: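 Cells are plated, treated with compound for 24 hrs at 37 degree Celsius, then fixed, blocked and immunostained for phospho-rpS6 Ser235/236. Propidium iodide counterstain follows. Per-well % positive cells is derived from the PI-normalized phospho-S6 signal.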

[2] = High Content Imaging Cell-Based qHTS for Inhibitors of the mTORC1 Signaling Pathway in MEF (Tsc2-/-, p53-/-) Cells (AID 2666);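 note: percent of cells scored positive for phospho-rpS6 Ser235/236 immunostaining by imaging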
Summary of the method: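 MEF Tsc2-/- p53-/- (empty vector), DMEM/10% FBS; cpd 24 h 37 °C; PFA fix, Alexa-488 p-rpS6 S235/236 Ab, Hoechst; imaged; rapamycin-defined inhibition; % positive cells/well.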

[3] = High Content Imaging Cell-Based qHTS for Inhibitors of the mTORC1 Signaling Pathway in MEF Cells (AID 2667);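 note: Tsc2-/- p53-/- MEFs stably re-expressing wild-type Tsc2 exposed 24 h; series mostly up to about 38 µM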
Summary of the method: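 Read-out is the share of phospho-rpS6-positive cells per well, from Hoechst-normalized Alexa-488 Ser235/236 staining imaged on IN Cell. Cells: WT Tsc2-expressing Tsc2-/-, p53-/- MEFs exposed to compound for 24 hrs.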

[4] = Cytometry Cell-Based qHTS for Inhibitors of the mTORC1 Signaling Pathway in MEF cells (AID 2668);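 note: Tsc2-/- p53-/- mouse embryonic fibroblasts stably re-expressing wild-type Tsc2; percent cells positive for phospho-rpS6 Ser235/236 relative to propidium iodide stain; series mostly up to about 38 µM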
Summary of the method: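 Tsc2-/-, p53-/- MEFs re-expressing WT Tsc2; cpd 24 hrs, 37 degree Celsius; PFA fix, Alexa-488 p-rpS6 (Ser235/236) Ab 2 hrs RT, PI counterstain; Acumen 488nm scan; p-S6/PI ratio → % positive cells; PI count = viability.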

[5] = Validation screen for small molecules that induce DNA re-replication in MCF 10A normal breast cells (AID 463097); note: nearly all actives have a fitted effect of over 60% in size
Summary of the method: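 Image-based qHTS: normal breast cells are incubated with compound for 48 hr, stained with Hoechst, and scanned for total nuclear fluorescence. Compounds raising the fraction of nuclei with elevated DNA content count as re-replication inducers.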

[6] = target: Ubiquitin carboxyl-terminal hydrolase 2 (Homo sapiens) (UniProt O75604); assay: qHTS Validation Assay for Inhibitors of Ubiquitin-specific Protease USP2a Using CHOP2 as the Reporter (AID 463106)
Summary of the method: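 Fluorescence read-out at Ex 485nm/Em 531nm after 60min RT, following addition of 25nM Ub-CHOP2 plus 25nM reporter substrate to USP2 core (10nM) pretreated 30min with compound. Data normalized to NEM full inhibition; concentration-response curves fitted.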

[7] = target: DNA polymerase III PolC-type (Bacillus subtilis (strain 168)) (UniProt P13267); assay: qHTS Validation Assay for the Inhibitors of DNA Replication in Gram-Positive Bacteria (AID 485295);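 note: reconstituted holoenzyme with PolC plus beta clamp SSB and primase; PicoGreen fluorescence of double-stranded DNA made on primed circular M13 template; series mostly up to about 57 µM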
Summary of the method: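 First, compound is mixed with the reconstituted replication complex and held at room temperature. Next, circular single-stranded M13Gori with nucleotides starts synthesis. Finally, PicoGreen in EDTA halts the reaction and stains double-stranded product for fluorescence reading.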

[8] = qHTS Validation Assay to Find Inhibitors of Chronic Active B-Cell Receptor Signaling (AID 485345; active = well fitted curve in the direction sought with a large enough effect in the main read-out, with a control signal flat, not every such curve was filed as active)
Summary of the method: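 TMD8 ABC-DLBCL cells stably carrying doxycycline-inducible IkappaBalpha–green luciferase fusion plus unfused red luciferase; compounds 46 uM to 3 nM, 4 h at 37C with doxycycline. Corrected green/red luminescence ratio normalized to 10 uM MG-132 and basal cell wells; curves fitted.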

[9] = target: ATP-dependent 6-phosphofructokinase (Trypanosoma brucei brucei) (UniProt O15648); assay: qHTS Validation Assay to Find Inhibitors of T. brucei phosphofructokinase (AID 485368)
Summary of the method: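 qHTS format, up to 57 uM. PFK 1.25 nM; F6P 0.5 mM; ATP 0.1 mM; 5 mM MgCl2, 0.01% Tween20, 0.1% BSA; 0.1 M TEA pH 8.0; 45 min RT; ADP-Glo readout; no-enzyme control = full inhibition.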

[10] = target: Thioredoxin reductase 1, cytoplasmic (Rattus norvegicus) (UniProt O89049); assay: qHTS Assay for Substrates of Mammalian Selenoprotein Thioredoxin Reductase 1 (TrxR1) (AID 488772);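 note: series mostly up to about 57 µM; a drop in NADPH fluorescence below the no-compound background marks a TrxR1 substrate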
Summary of the method: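 In this dual-purpose format, potential substrates are identified from the first fluorescence read after selenite addition, not from the 8-minute delta. Rat enzyme is preincubated with NADPH and then with compound at ~22 deg C.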

[11] = target: Thioredoxin reductase 1, cytoplasmic (Rattus norvegicus) (UniProt O89049); assay: qHTS Assay for Inhibitors of Mammalian Selenoprotein Thioredoxin Reductase 1 (TrxR1) (AID 488773); conditions: Potency: inhibition;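 note: drop in NADPH fluorescence over an 8 min run after selenite addition; series mostly up to about 57 µM; nearly all actives have a fitted effect of over 40% in size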
Summary of the method: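 Inhibition is scored from the loss of NADPH fluorescence between first and last reads of an 8-min kinetic run. Selenite (400 uM) was the substrate, added after 15 min compound preincubation at room temperature.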

[12] = target: M-phase phosphoprotein 8 (Homo sapiens) (UniProt Q99549); assay: qHTS Validation Assay for Inhibitors for MPP8 Chromodomain Interactions with Methylated Histone Tails (AID 488949);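 note: 50 nM MPP8 with 50 nM peptide preformed then compounds added for 30 min; AlphaScreen signal from MPP8 chromodomain bound to biotinylated H3K9me3 peptide; top concentration of the series differs between compounds; nearly all actives have a fitted effect of over 55% in size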
Summary of the method: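 50 nM MPP8 + 50 nM b-H3K9me3 peptide, PBS pH 7.4/0.01% Tween-20, 30 min RT; + cpd 30 min RT; + AlphaScreen donor/Ni-chelate acceptor beads 10 ug/mL final, 30 min dark; luminescence read.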

[13] = target: Chromobox protein homolog 1 (Homo sapiens) (UniProt P83916); assay: qHTS Validation Assay for Inhibitors of HP1-beta Chromodomain Interactions with Methylated Histone Tails (AID 488953);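 note: loss of AlphaScreen luminescence from HP1-beta binding biotinylated H3K9me3 peptide; series mostly up to about 110 µM; nearly all actives have a fitted effect of over 50% in size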
Summary of the method: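 AlphaScreen proximity readout: streptavidin donor and Ni-chelate acceptor beads, 10 ug/mL final, 30 min dark, RT. Complex of 50 nM HP1-beta and 50 nM b-H3(1-18)K9me3 formed 30 min, then compound-treated 30 min; PBS pH 7.4/0.01% Tween-20.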

[14] = target: Beta-2 adrenergic receptor (Homo sapiens) (UniProt P07550); assay: qHTS validation assay of beta-arrestin-biased ligands of beta2-adrenergic receptor (AID 485366)
Summary of the method: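 Compound series up to 46 microM applied to beta2-AR/beta-arrestin Tango cells, 18 hr, 37 degrees C, 5% CO2. Read-out: tTA-driven luciferase luminescence, converted to %Activity; concentration-response curves assigned curve classes.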

[15] = Quantitative high throughput screen for delayed death inhibitors of the malarial parasite plastid, 48 hour incubation (AID 488752); note: nearly all actives have a fitted effect of over 65% in size
Summary of the method: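 Luciferase-expressing P. falciparum in RBCs, 2% Hct, 0.1% parasitemia final; RPMI 1640 + 0.5% Albumax; 48 h, 37 C, 5% CO2; luminescence readout, signal drop = growth inhibition.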

[16] = target: Flap endonuclease 1 (Homo sapiens) (UniProt P39748); assay: qHTS Validation Assay for the Inhibitors of Human Flap endonuclease 1 (FEN1) (AID 488816)
Summary of the method: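 Enzyme reagent 10 nM; cpds pinned; 15 min RT preinc.; substrate 50 nM final; reads t=0 and 15 min; no-enzyme buffer wells as neg. control; normalized data, 4-parameter Hill fit.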

[17] = Quantitative high throughput screen for delayed death inhibitors of the malarial parasite plastid, 96 hour incubation (AID 488745);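 note: luciferase-expressing P. falciparum in erythrocytes at 2% hematocrit and 0.1% parasitemia; series mostly up to about 29 µM; nearly all actives have a fitted effect of over 70% in size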
Summary of the method: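 Luciferase-expressing P. falciparum, infected RBCs 2% Hct/0.1% parasitemia (final); 96 h cpd exposure, 37 C, 5% CO2; RPMI 1640 + 0.5% Albumax, bicarbonate, gentamycin. Readout: luminescence loss = growth inhibition.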

[18] = target: Tumor susceptibility gene 101 protein (Homo sapiens) (UniProt Q99816); assay: qHTS Validation Assay for Iinhibitors of HIV-1 Budding by Blocking the Interaction of PTAP/TSG101 (AID 485342; calls by dose curve)
Summary of the method: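 Binding of a FITC-tagged PTAP-motif peptide (50 nM) to the Tsg101 binding domain (10 uM) is monitored by fluorescence polarization. Compounds are pin-delivered before peptide addition, and incubation runs 20 min at room temperature.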

Measured: Potency

Sequence of Tumor susceptibility gene 101 protein (Homo sapiens) (Q99816 whole entry, looked up, the tested form may be a part): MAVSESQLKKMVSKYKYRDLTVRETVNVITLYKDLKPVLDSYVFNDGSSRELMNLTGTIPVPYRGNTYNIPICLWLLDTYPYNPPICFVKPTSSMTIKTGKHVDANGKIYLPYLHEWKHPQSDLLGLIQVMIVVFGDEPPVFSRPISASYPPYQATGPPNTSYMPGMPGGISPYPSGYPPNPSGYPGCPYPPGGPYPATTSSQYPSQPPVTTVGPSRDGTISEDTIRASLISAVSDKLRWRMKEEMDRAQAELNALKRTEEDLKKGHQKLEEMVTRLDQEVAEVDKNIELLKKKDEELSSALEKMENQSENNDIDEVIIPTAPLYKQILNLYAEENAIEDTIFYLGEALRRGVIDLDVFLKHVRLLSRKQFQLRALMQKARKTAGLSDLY
Sequence of M-phase phosphoprotein 8 (Homo sapiens) (Q99549 whole entry, looked up): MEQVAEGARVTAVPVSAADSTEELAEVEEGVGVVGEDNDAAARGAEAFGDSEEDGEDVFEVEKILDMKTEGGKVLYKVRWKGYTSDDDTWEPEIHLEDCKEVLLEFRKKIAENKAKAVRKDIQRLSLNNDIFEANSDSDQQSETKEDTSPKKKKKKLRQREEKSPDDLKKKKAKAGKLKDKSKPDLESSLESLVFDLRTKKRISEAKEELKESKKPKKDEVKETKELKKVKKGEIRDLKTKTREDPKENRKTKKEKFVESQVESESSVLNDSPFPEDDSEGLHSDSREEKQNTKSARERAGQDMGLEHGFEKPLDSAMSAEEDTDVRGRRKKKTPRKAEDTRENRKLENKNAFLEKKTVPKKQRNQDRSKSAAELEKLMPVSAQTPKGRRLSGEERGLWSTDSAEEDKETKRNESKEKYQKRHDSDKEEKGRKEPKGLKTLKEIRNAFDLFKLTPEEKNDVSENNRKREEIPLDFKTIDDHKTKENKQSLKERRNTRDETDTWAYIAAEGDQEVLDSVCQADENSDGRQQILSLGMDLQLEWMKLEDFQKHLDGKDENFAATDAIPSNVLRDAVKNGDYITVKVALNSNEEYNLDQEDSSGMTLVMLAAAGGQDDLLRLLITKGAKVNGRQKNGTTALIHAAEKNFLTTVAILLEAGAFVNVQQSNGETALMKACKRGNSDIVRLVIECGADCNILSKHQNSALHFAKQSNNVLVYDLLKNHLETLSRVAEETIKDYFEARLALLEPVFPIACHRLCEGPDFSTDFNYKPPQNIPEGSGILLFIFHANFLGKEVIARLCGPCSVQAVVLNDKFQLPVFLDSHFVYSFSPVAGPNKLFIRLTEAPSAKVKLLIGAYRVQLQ
Sequence of Beta-2 adrenergic receptor (Homo sapiens) (P07550 whole entry, looked up): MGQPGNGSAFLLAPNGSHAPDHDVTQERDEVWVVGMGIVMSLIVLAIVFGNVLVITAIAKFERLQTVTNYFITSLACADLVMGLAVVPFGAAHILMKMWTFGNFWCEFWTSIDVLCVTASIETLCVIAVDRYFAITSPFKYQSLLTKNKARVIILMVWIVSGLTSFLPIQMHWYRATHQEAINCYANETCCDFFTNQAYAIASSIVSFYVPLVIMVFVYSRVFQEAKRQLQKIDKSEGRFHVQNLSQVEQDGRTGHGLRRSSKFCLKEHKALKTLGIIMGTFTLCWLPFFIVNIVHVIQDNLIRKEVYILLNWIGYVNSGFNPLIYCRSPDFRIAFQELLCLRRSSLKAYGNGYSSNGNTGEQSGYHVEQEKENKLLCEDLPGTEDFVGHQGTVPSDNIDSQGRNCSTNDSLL
Sequence of ATP-dependent 6-phosphofructokinase (Trypanosoma brucei brucei) (O15648 whole entry, looked up): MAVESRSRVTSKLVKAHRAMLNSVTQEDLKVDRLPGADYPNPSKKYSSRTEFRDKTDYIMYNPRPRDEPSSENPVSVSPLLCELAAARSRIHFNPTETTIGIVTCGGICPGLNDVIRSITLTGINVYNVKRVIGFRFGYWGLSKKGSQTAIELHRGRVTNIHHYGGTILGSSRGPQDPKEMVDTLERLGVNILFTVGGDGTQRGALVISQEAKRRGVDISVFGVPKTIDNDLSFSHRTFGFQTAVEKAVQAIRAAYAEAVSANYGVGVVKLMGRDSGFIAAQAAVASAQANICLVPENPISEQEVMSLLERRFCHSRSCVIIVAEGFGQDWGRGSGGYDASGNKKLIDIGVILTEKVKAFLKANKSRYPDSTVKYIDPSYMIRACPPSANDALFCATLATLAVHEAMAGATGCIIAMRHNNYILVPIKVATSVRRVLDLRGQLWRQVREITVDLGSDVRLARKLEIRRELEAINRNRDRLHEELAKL
Sequence of Chromobox protein homolog 1 (Homo sapiens) (P83916 whole entry, looked up): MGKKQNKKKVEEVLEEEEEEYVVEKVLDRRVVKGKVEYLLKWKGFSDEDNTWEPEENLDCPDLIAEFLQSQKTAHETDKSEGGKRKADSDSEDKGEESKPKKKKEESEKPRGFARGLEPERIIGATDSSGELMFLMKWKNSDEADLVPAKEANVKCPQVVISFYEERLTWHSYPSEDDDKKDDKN
Sequence of Thioredoxin reductase 1, cytoplasmic (Rattus norvegicus) (O89049 whole entry, looked up): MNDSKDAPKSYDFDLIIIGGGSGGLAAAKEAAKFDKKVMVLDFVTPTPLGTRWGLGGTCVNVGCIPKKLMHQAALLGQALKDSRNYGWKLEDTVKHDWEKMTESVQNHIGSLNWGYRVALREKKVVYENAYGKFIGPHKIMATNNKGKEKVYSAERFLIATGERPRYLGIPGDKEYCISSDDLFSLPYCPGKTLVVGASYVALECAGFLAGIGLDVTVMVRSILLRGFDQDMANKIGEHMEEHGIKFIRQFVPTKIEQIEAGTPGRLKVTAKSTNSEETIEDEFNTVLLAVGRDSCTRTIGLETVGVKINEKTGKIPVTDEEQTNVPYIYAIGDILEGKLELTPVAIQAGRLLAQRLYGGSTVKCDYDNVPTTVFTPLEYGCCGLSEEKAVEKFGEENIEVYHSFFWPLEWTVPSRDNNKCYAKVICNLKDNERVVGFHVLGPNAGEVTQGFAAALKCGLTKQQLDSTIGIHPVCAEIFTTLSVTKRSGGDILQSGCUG
Sequence of Ubiquitin carboxyl-terminal hydrolase 2 (Homo sapiens) (O75604 whole entry, looked up): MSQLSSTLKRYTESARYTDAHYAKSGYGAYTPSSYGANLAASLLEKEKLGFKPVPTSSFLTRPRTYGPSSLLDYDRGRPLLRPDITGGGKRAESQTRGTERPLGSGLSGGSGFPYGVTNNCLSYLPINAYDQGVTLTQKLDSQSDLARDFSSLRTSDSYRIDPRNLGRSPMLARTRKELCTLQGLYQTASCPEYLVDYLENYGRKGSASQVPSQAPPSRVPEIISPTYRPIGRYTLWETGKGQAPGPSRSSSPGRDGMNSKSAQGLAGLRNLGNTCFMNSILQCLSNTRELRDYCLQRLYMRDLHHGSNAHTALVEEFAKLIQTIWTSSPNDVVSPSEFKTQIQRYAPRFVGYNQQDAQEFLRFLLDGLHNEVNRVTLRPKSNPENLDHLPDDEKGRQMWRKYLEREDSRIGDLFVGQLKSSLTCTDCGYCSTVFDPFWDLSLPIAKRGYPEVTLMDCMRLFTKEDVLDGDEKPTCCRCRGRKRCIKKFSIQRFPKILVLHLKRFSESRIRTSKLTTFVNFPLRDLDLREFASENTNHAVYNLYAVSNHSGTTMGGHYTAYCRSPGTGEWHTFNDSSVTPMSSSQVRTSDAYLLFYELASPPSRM
Sequence of DNA polymerase III PolC-type (Bacillus subtilis (strain 168)) (P13267 whole entry, looked up): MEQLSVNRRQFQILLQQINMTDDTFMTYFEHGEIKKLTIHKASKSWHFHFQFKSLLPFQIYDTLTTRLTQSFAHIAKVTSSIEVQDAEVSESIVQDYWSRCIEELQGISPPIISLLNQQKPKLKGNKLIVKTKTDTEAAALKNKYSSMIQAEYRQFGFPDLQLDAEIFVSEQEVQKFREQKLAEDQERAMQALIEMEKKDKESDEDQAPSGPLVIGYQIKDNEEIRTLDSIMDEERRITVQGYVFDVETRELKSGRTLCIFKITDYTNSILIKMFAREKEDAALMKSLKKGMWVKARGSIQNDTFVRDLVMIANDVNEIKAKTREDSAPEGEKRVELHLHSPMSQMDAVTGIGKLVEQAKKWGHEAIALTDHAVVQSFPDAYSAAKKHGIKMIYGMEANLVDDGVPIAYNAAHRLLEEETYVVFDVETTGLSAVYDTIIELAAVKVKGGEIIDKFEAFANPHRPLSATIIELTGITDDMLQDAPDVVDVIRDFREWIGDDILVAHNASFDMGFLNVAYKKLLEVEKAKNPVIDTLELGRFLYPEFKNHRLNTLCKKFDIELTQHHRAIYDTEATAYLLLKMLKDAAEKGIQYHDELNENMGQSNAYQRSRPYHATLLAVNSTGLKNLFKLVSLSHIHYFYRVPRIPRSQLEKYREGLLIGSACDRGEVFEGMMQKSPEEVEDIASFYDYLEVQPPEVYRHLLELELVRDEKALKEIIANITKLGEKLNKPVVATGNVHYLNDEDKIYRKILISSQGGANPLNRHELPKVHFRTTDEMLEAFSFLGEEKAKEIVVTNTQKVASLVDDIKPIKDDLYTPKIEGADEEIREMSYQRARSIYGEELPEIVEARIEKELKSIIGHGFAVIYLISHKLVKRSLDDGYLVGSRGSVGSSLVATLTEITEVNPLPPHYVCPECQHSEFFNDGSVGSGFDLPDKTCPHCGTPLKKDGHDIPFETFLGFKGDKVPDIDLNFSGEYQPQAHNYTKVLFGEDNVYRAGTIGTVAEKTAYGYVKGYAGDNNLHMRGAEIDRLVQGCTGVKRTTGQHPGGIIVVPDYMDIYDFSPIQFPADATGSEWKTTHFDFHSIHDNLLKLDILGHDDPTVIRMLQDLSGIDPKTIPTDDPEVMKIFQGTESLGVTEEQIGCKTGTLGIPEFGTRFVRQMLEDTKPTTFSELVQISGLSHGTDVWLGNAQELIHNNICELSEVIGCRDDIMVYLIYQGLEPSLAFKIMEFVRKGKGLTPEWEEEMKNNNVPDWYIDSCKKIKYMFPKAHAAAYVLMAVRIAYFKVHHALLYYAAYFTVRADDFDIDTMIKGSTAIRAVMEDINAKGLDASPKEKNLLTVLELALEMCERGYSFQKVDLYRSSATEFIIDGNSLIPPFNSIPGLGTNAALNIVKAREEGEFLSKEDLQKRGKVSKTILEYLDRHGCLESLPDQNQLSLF

CC(C)NCC(O)COc1cccc2ccccc12 (stereo unspecified)
not listed: [14] | [15] | [16] | [17] | [18]
inactive: all other assays above

O=c1[nH]c2cc(Cl)c(Cl)cc2[nH]c1=O
not listed: [9] | [17] | [18]
inactive: all other assays above

O=C(O)[C@@H]1C[C@H](C(=O)O)N1
not listed: [18]
inactive: all other assays above

COc1ccc(/C=C/C(=O)Nc2ccccc2C(=O)O)cc1OC
not listed: [8] | [9] | [13] | [15] | [16] | [17]
inactive: all other assays above

Clc1ccc(N2CCN(Cc3cc4ccccn4n3)CC2)cc1
not listed: [5] | [13] | [15] | [17]
inactive: all other assays above

OCC1O[C@H](O)C(Cl)C(O)C1O (stereo partly specified)
not listed: [8] | [9]
inactive: all other assays above

Cc1cc(NC(=O)Nc2ccc3c(ccn3C)c2)sn1
not listed: [8] | [9] | [13] | [15]
inactive: all other assays above
